According to ChEMBL document CHEMBL2218924, “A broad activity screen in support of a chemogenomic map for kinase signalling research and drug discovery” (Biochem J, 2013):

Key:
[1] = molecular target: Maternal embryonic leucine zipper kinase (Homo sapiens) (UniProt Q14680); conditions: at 1 µM
[2] = molecular target: Maternal embryonic leucine zipper kinase (Homo sapiens) (UniProt Q14680); conditions: at 10 µM
[3] = molecular target: T1, Dual specificity mitogen-activated protein kinase kinase 6 (Homo sapiens) (UniProt P52564); conditions: at 1 µM
T1 sequence (whole entry): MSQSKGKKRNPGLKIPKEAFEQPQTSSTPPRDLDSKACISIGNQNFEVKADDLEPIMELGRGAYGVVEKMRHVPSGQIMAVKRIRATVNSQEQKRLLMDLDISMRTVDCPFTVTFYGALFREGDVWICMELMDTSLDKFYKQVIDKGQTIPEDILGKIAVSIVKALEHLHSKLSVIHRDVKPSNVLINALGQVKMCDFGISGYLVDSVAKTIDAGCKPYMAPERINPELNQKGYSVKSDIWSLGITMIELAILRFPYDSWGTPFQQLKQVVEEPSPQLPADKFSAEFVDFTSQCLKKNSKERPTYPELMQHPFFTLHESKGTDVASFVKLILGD

[4] = molecular target: T1, Dual specificity mitogen-activated protein kinase kinase 6 (Homo sapiens); conditions: at 10 µM
[5] = molecular target: T2, Dual specificity mitogen-activated protein kinase kinase 7 (Homo sapiens) (UniProt O14733); conditions: at 1 µM
T2 sequence (whole entry): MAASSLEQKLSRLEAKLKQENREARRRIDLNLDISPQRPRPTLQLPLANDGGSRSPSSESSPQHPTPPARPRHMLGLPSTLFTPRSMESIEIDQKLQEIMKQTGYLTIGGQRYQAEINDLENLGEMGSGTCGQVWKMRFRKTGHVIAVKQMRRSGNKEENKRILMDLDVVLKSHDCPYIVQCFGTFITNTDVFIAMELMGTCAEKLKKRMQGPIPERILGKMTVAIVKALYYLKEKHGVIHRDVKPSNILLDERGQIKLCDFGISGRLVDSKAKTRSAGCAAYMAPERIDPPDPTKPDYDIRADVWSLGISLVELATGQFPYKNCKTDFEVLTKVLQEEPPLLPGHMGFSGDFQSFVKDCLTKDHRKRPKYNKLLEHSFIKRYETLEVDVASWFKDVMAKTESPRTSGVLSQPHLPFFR

[6] = molecular target: Dual specificity mitogen-activated protein kinase kinase 1 (Homo sapiens) (UniProt Q02750); conditions: at 1 µM
[7] = molecular target: Dual specificity mitogen-activated protein kinase kinase 1 (Homo sapiens) (UniProt Q02750); conditions: at 10 µM
[8] = molecular target: Misshapen-like kinase 1 (Homo sapiens) (UniProt Q8N4C8); conditions: at 10 µM
[9] = molecular target: T2, Dual specificity mitogen-activated protein kinase kinase 7 (Homo sapiens); conditions: at 10 µM
[10] = molecular target: Misshapen-like kinase 1 (Homo sapiens) (UniProt Q8N4C8); conditions: at 1 µM

Dual specificity mitogen-activated protein kinase kinase 1 (Homo sapiens), sequence (Q02750 whole entry): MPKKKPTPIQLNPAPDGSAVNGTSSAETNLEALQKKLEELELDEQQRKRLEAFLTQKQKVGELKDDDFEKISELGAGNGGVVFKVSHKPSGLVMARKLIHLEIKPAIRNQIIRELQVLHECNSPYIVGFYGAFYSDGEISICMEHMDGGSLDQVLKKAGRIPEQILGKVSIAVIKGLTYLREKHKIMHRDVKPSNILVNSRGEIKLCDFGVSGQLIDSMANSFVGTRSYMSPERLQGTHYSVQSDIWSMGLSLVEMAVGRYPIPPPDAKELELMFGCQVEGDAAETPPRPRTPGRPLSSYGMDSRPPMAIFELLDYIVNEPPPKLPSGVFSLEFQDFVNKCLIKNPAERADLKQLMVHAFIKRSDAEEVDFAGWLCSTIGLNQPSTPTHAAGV
Maternal embryonic leucine zipper kinase (Homo sapiens), sequence (Q14680 whole entry, looked up): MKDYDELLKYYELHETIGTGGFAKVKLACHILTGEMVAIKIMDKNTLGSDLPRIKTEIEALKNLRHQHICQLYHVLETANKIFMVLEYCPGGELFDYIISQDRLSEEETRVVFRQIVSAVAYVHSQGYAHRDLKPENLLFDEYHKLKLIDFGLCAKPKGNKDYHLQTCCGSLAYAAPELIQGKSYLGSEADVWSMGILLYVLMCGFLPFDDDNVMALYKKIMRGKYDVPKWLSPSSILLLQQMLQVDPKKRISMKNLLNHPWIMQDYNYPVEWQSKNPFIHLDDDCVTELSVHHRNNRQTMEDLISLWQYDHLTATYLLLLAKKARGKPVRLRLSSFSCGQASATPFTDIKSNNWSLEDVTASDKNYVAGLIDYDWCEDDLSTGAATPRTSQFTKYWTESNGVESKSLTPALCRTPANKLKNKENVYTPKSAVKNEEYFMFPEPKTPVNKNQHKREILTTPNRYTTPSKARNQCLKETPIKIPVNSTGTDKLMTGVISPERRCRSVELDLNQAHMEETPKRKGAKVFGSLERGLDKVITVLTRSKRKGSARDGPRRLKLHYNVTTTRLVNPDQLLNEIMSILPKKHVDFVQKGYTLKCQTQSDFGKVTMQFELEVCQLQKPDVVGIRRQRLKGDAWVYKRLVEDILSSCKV
Misshapen-like kinase 1 (Homo sapiens), sequence (Q8N4C8 whole entry, looked up): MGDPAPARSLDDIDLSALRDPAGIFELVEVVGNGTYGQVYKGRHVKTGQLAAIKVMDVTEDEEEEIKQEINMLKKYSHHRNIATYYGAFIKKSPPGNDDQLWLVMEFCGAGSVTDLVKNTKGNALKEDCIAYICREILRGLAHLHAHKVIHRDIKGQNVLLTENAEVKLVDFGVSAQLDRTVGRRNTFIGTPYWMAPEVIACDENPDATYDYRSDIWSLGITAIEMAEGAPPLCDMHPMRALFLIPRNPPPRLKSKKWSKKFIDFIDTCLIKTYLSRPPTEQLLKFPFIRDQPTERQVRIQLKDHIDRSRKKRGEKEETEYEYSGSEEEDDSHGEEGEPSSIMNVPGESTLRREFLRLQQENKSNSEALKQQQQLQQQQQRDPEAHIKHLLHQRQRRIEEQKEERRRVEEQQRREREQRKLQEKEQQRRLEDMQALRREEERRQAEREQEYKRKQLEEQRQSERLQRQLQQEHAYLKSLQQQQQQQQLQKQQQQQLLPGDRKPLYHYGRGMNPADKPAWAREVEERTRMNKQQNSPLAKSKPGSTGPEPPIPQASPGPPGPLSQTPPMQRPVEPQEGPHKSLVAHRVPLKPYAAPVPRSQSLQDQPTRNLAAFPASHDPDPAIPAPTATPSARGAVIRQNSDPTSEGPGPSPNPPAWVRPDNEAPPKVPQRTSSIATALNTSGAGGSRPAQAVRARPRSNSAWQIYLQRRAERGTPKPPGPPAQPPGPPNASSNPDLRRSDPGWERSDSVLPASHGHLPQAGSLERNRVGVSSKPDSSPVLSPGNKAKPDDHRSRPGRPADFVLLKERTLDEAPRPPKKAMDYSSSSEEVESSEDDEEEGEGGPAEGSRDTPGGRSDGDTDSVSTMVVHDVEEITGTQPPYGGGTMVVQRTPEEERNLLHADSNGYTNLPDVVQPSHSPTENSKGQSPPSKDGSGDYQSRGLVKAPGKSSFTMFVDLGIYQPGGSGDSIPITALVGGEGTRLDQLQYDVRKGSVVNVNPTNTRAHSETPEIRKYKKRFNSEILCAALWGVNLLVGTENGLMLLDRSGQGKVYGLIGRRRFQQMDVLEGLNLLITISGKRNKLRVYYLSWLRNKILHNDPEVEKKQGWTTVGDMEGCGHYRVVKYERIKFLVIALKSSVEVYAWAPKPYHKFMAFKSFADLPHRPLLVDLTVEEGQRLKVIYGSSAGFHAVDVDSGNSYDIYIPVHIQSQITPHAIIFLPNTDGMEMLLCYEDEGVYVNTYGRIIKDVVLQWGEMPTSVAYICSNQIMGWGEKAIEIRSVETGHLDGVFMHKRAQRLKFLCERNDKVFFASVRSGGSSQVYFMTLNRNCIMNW

Row | SMILES | residual activity [1] | residual activity [2] | residual activity [3] | residual activity [4] | residual activity [5] | residual activity [6] | residual activity [7] | residual activity [8] | residual activity [9] | residual activity [10]
1 | CC(C)[C@H](CO)Nc1nc(Nc2cccc(Cl)c2)c2ncn(C(C)C)c2n1 | 66% | 18% | 97% | 64% | 75% | – | – | – | – | –
2 | CCc1nc(-c2ccc(OC)cc2)[nH]c1-c1ccncc1 | – | 65% | – | – | – | – | – | – | – | –
3 | CCn1cnc2c(Nc3cccc(Cl)c3)nc(N[C@@H]3CCCC[C@@H]3N)nc21 | 59% | 18% | 99% | 78% | 86% | 87% | 25% | 80% | 91% | –
4 | COc1cc(OC)c(/C=C2\C(=O)Nc3ccccc32)c(OC)c1 | 104% | 77% | 105% | 87% | 98% | – | – | 50% | 96% | 105%
5 | COC(=O)[C@@]1(O)C[C@H]2O[C@]1(C)n1c3ccccc3c3c4c(c5c6ccccc6n2c5c31)C(=O)NC4 | 1% | -1% | – | – | 7% | – | – | 1% | 0% | 0%
6 | COc1cc2ncnc(Nc3ccc(OCc4ccccc4)cc3)c2cc1OC | 79% | 77% | 90% | 87% | 102% | 115% | 84% | 71% | 85% | 87%
7 | O=[N+]([O-])/C=C/c1ccc2c(c1)OCO2 | 78% | 84% | 85% | 103% | 112% | 127% | 120% | 82% | 84% | 97%
8 | CC(C)(C)c1cc(C=C(C#N)C#N)cc(Br)c1O | – | – | – | 115% | – | 113% | 96% | 113% | 102% | 122%
9 | O=c1[nH]c2ccccc2n1C1CCN(Cc2ccc(-c3nc4cc5[nH]cnc5cc4nc3-c3ccccc3)cc2)CC1 | 94% | 65% | 80% | 90% | 112% | 127% | 62% | 80% | 112% | 97%
10 | O=C1NC(=O)c2c1c1c3ccccc3n3c1c1c2c2ccccc2n1C1CCC3O1 | 55% | 72% | 27% | 10% | 100% | 40% | 51% | 71% | 98% | 86%
11 | COc1ccc2c(c1)/C(=C/c1cnc[nH]1)C(=O)N2 | 24% | 3% | – | – | 71% | 62% | 11% | 14% | 16% | 68%
12 | N/C(=N\[N+](=O)[O-])N/N=C\c1ccc(-c2cccc([N+](=O)[O-])c2)o1 | 92% | 85% | 88% | 83% | – | – | – | 78% | – | 99%
13 | O=C1Nc2ccc3ncsc3c2/C1=C/c1c[nH]cn1 | 6% | 1% | -1% | 1% | 43% | 15% | 1% | 6% | 12% | 27%
14 | O=C1c2ccccc2-c2nc3nnnn3nc21 | 67% | 33% | – | 116% | 66% | – | – | 107% | 39% | 105%
15 | c1cc(-c2cnn3cc(-c4ccc(OCCN5CCCCC5)cc4)cnc23)ccn1 | 5% | -1% | – | – | – | 123% | 117% | 13% | – | 59%
16 | C[S+]([O-])c1ccc(-c2nc(-c3ccc(F)cc3)c(-c3ccncc3)[nH]2)cc1 (stereo unspecified) | 107% | 84% | 43% | 3% | 86% | 113% | 110% | 63% | 68% | 112%
17 | COc1ccc2c(c[n+](C)c3c4cc5c(cc4ccc23)OCO5)c1OC | 84% | 31% | – | 130% | 110% | 125% | 119% | 75% | 71% | 97%
